# Screens from PubChem.
# The list is not random: actives were taken first. Their share in the collection is about 12%.
# USP8 block: inhibitors of human USP8 deubiquitinase | inhibition, % at 20 µM | purified USP8, Ub-rhodamine cleavage fluorescence, 30 min | 4.2% of 47,000 active
# USP30 block: inhibitors of human USP30 deubiquitinase | 5.3% of 47,000 active | purified USP30, Ub-rhodamine cleavage fluorescence | inhibition, % at 25 µM
# USP17 inh: blocks human USP17 ubiquitin-rhodamine cleavage; AID 1645855; purified USP17, Ub-rhodamine cleavage fluorescence, 3 h; A8MUK1; 6.5% of 47,000 active; inhibition, % at 50 µM
# Target sequence (A8MUK1 whole entry, looked up): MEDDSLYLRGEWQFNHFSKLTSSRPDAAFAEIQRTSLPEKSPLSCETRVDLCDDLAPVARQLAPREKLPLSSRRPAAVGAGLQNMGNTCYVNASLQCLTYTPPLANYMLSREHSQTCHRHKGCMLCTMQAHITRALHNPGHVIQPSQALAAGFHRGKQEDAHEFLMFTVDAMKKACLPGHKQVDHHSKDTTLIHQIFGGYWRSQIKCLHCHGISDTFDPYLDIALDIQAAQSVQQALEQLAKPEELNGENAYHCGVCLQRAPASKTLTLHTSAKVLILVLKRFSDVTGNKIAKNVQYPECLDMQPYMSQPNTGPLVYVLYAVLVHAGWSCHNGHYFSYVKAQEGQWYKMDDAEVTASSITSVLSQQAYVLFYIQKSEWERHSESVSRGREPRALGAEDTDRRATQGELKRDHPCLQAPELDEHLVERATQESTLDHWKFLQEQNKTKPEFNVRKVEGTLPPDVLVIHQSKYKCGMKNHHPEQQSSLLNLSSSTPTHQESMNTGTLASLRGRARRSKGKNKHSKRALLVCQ
# Active calls of the source: *; i = inactive; . = not tested or not shown. Rule as the data show it: active = inhibition above about 30%; inactive = the rest.
SMILES,USP8 block,USP30 block,USP17 inh
CCN1CCCC1CNC(=O)c1nnc(-c2ccc(S(=O)(=O)N3CCOCC3)cc2)o1 (configuration not stated),21.4,19.7,7.6
COc1ccc(CC(=O)Nc2nc3c(s2)CCC3)cc1,23.2,-2.5,12.6
O=C(Nc1cccc(Cl)c1)C1C2C=CC3(O2)C1C(=O)N(CCCN1CCN(Cc2ccccc2)CC1)C3C(=O)NC1CCCCC1 (configuration not stated),-65.5,-46.0,-12.1
Cc1ccc(-c2c(C(=O)Nc3ccc4nn(-c5ccccc5)nc4c3)oc(=O)c3ccccc23)cc1,-6.0,.,15.4
CCC1=C(c2ccc(C)cc2)S(=O)(=O)NC1=NCC(=O)NCCC1=CCCCC1,17.6,0.2,-4.8
COCC(C)Nc1ncc(-c2cnccn2)c(-c2ccc(C)s2)n1 (configuration not stated),3.4,24.9,63.5*
COc1ccc(-c2noc(-c3nnn(-c4ccccc4Cl)c3C)n2)cc1,3.8,8.8,4.2
Cc1ccc(C(=O)N[C@@H]2C[C@@H](Oc3cccc(F)c3)[C@H](O)[C@H]2O)nc1,-2.4,-5.5,.
Cc1ccc(CC(=O)Nc2nnc(C3CC(=O)N(c4cc(C)cc(C)c4)C3)s2)cc1 (configuration not stated),-4.3,-11.4,-4.5
CC(Oc1ccc(C(C)C)cc1)C(=O)Nc1nonc1-c1ccccc1 (configuration not stated),8.7,-0.7,-2.4
CCc1cccc(NC(=O)N2CCCC3(CCCN3C)C2)c1 (configuration not stated),4.2,-7.0,-9.2
Cc1cc(NC(=O)c2ccccn2)nn1Cc1ccccc1,-8.5,3.4,1.7
c1ccc2c(c1)CCN(c1ncnc3c1[nH]c1ccccc13)C2,43.8*,-6.3,-0.1
COc1ccc(S(=O)(=O)N2CCCCCC2)cc1NC(=O)c1cc(F)cc(F)c1,7.4,7.5,-1.1
Cc1cccc(NCc2cc(=O)n3cc(C)ccc3n2)c1,11.9,7.5,46.3*
O=C(CN=C1NS(=O)(=O)c2ccccc21)Nc1ccccc1Cc1ccccc1,-13.2,9.6,0.0
CC(C)c1ccc(NC(=O)c2cc3cccnc3n(C)c2=O)cc1,0.1,-6.1,-0.1
CC(C)C(=O)Nc1ccc(N2CCN(Cc3ccc(F)cc3)C2=O)nc1,28.6,17.6,62.2*
O=C(Nc1ccc(N2CCN(C3CCCCC3)C2=O)nc1)c1cccnc1,-57.8,-0.1,-8.9
CC(=O)c1ccc(OCCCC(=O)Nc2nc3c(C)cccc3s2)cc1,19.6,16.9,35.6*
COc1ccc(-c2cc3nc(C4CCN(C(=O)OC(C)(C)C)CC4)c(C(=O)Nc4ccc(C)c(Cl)c4)cn3n2)cc1,5.8,-16.0,2.4
Cc1nc(CC(=O)Nc2ccccc2Cl)sc1C(=O)NC1CC1,5.0,-58.7,-10.8
Cc1ccc(NC(=O)Cn2c(N3CCOCC3)nc3cc(C)n(C)c3c2=O)cc1,5.0,49.0*,14.3
CCOC(=O)C1(Cc2cc(-c3ccccc3F)no2)CCCN(Cc2ccncc2)C1 (configuration not stated),16.7,7.9,0.0
Cc1ccc2c(=O)c(C(=O)N3CCOCC3)cn(CC(=O)NC3CCCCC3)c2n1,26.7,14.4,20.1
SMILES,USP8 block,USP30 block,USP17 inh
Cc1cc2c(cc(C(=O)NC3CC3)n2C)s1,-0.1,-28.7,-3.7
Cc1ccc(CNC(=O)CCc2nnc3c(=O)n(-c4ccc(C)c(C)c4)ccn23)cc1,41.5*,40.1*,32.2*
c1ccc(N2CCN(c3nc4ccccc4n4nnnc34)CC2)nc1,-231.0,i,-138.4
Cc1nc2sccn2c1-c1csc(N)n1,-7.4,1.8,1.5
Cn1nc(-c2ccccc2)c(COC(=O)c2cc(C(F)(F)F)cc(C(F)(F)F)c2)c1S(=O)(=O)c1ccc(Cl)cc1,19.5,15.8,15.1
CC(C)Cn1c(CN2CCOCC2)nc2ccccc21,-19.8,-38.3,-14.9
Cc1ccc(NC(=O)CC2Nc3ccccc3NC2=O)cc1[N+](=O)[O-] (configuration not stated),65.8*,48.8*,41.0*
COc1ccccc1CNCc1c(C(=O)O)n(Cc2ccc(F)cc2Cl)c2cc(C)ccc12,-4.9,18.3,20.2
CCN1CC2(CC1=O)CN(C(=O)NCC(C)C)CCN(C(=O)NC(C)C)C2 (configuration not stated),-17.4,-9.0,-2.7
Cc1cc(=O)n(CC(=O)Nc2ccccc2)c(N2CCCCC2)n1,12.1,14.4,9.6
Cc1cccc(NC(=O)Nc2cnn(-c3ncncc3N3CCOCC3)c2)c1C,-21.4,0.6,0.6
Cn1c(SCc2ccc(C(C)(C)C)cc2)nc(-c2ccccc2)c1-c1ccccc1,8.2,33.9*,18.8
Cc1ccc(CNC(=O)CCCCCn2c(=O)c3sccc3n(CC(=O)c3ccc(Cl)cc3)c2=O)cc1,8.2,-35.8,-3.0
O=C1CC(NS(=O)(=O)c2ccc3ccccc3c2)CN1c1cccc(F)c1 (configuration not stated),10.4,22.9,54.5*
Cc1nc2ncccc2c(=O)n1-c1ccc(NC(=O)c2ccc(F)cc2F)cc1,19.3,34.4*,15.5
O=C(NC1CCC1)[C@H]1C[C@@H]2CN(Cc3ccc(F)cc3)C[C@H]1O2,14.7,14.3,14.5
CCN1C[C@H]2C3(CCN(C(=O)Nc4ccccc4)CC3)CC[C@@]2(C(=O)N(C)C)C1,-74.2,-0.1,-18.0
COC(=O)c1ccc(N2CCN(C(=O)c3ccccc3)CC2)c(NC(=O)COc2ccccc2Cl)c1,7.5,33.0*,39.2*
Cc1ccccc1S(=O)(=O)NCCc1cn(C)c2ncccc12,0.1,-11.2,-5.0
Cc1nn(C)c2nc(C3CCCN(C(=O)c4ccn[nH]4)C3)ccc12 (configuration not stated),-5.6,13.0,2.6
CCOc1ccc(-c2cc3nc(C4CCN(C(=O)OC(C)(C)C)CC4)c(C(=O)Nc4cc(F)ccc4F)cn3n2)cc1,55.8*,-8.2,46.0*
COc1ccc(CCNC(=O)c2cc(S(=O)(=O)N3CCOCC3)ccc2F)cc1OC,-2.6,0.2,-10.1
CC(=O)N1Cc2cc(C)ccc2OC2(CCN(CC(=O)Nc3c(C)cccc3C)CC2)C1,10.8,20.3,8.8
O=S(=O)(Nc1ccc(Oc2ccccc2)cc1)c1ccccc1,34.4*,63.7*,69.6*
Cc1ccc2c(c1)-c1onc(C(=O)NCCc3c[nH]c4ccccc34)c1CO2,-13.9,-37.0,33.1*
SMILES,USP8 block,USP30 block,USP17 inh
Cc1cccc(OCC(=O)Nc2ccc3c(c2)NC(=O)CO3)c1,0.5,12.2,41.2*
COc1ccc2c(c1)CCc1c-2n[nH]c1C(=O)N1CCC(C(N)=O)CC1,-24.4,30.3*,24.4
O=C1CCCN1CCCNc1nc2ccccc2c2nc(-c3ccncc3)nn12,-5.9,-4.6,-1.1
O=C(CCc1cccnc1)N1CCCC2(CCCN2Cc2ccccc2F)C1 (configuration not stated),-64.7,-2.8,-20.0
CC1CCN(C(=O)c2cnc3sc4c(n3c2=O)CCCC4)CC1,4.5,0.2,-7.5
CNC(=O)c1cc2c(=O)n3cccc(C)c3nc2n1Cc1ccccc1,21.2,6.8,79.6*
COc1cccc(CC(=O)Nc2cc(F)c3nc(N4CCOCC4)ccc3c2)c1,71.6*,-96.1,57.7*
Cc1cccc(NC(=O)CC2C(=O)N(C3CCCC3)c3nc4ccccc4n32)c1 (configuration not stated),17.1,13.3,-5.0
C[C@@H]1C[C@@H]2C[C@@H](O)CC(O)=C2C(=O)O1,-0.4,17.0,-6.9
O=C(Nc1cccc(C(F)(F)F)c1)c1cc2c(s1)-c1ccccc1OC2,71.8*,70.2*,.
